Assay outcomes: PubChem BioAssay, National Center for Advancing Translational Sciences (NCATS)
Shiga toxin inh = A qHTS for Small Molecule Inhibitors of Shiga Toxin; Vero cells, Shiga toxin protein synthesis inhibition reporter; inhibition, % at 38.7 µM; hit rate 9.2% among 290,000; AID 2315, 2010; in the data active means inhibition mostly above about 28%, no sharp cut-off; inactive means mostly below about 43%; further: 0% is about no effect
Giardia FBPA inh = qHTS Assay for Inhibitors of Fructose-1,6-bisphosphate Aldolase from Giardia Lamblia | A8B2U2 | purified Giardia FBPA | Potency, µM (doses to about 59.6 µM), inactives show top-dose activity, negative = inhibition, hits mostly inhibitors | hit rate 0.71% among 290,000 | AID 2451, 2010; further: potency means the concentration at half of the fitted maximal effect; on the % scale 0 is the no-effect control and ±100 the full control effect; nearly all actives have a fitted effect of over 55% in size
Target sequence (A8B2U2 whole entry, looked up): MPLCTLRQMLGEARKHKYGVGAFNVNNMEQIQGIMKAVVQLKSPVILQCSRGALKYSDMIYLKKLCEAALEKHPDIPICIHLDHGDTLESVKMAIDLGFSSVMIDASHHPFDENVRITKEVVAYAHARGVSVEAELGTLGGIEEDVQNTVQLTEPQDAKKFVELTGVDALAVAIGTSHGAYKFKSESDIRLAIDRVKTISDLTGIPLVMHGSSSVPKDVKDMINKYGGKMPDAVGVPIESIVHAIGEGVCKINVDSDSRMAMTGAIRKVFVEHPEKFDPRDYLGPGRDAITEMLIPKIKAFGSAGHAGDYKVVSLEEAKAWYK
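Giardia FBPA (40 nM reagent) was preincubated 10 min at RT with compound (up to 57.5 uM final), then substrate plus GAPDH/TPI/NAD/arsenate coupling system with diaphorase/resazurin was added; resorufin fluorescence (525/598 nm) was read after 20 min.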
CHX counter = Cycloheximide Counterscreen for Small Molecule Inhibitors of Shiga Toxin; cell reporter, cycloheximide protein synthesis inhibition counterscreen; max response, %; hit rate 12% among 300,000; in the data active means max response mostly above about 13%, no sharp cut-off; inactive means mostly below about 14%; further: read at 38.3 µM for the half of the compounds with a filed dose; 0% is about no effect
NS1 function inh = qHTS Assay for Inhibitors of Influenza NS1 Protein Function. Potency, µM (top dose mostly 46.1 µM), without a hit: top-dose activity, positive = more growth. hit rate 0.4% among 270,000. AID 2326, 2010; calls by dose curve; further: potency means the concentration at half of the fitted maximal effect; actives are rising curves; nearly all actives have a fitted effect of over 50% in size
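S. cerevisiae expressing influenza A NS1, grown in glucose, washed, then diluted 1:100 into pH 6.0 -URA galactose medium with 23 nl compound. Growth recovery read as OD600; NS1-free strain serves as control.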
Pf growth 48h = Primary qHTS for delayed death inhibitors of the malarial parasite plastid, 48 hour incubation; Potency, µM (series often up to 28.7 µM), for the others: at the highest dose activity change, negative = inhibition, actives largely listed as inhibitors; P. falciparum luciferase growth in erythrocytes, 48 h; hit rate 5.9% among 310,000; further: potency means the concentration at half of the fitted maximal effect; on the % scale 0 is the no-effect control and ±100 the full control effect
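Luciferase-expressing parasites in RBCs, 2% Hct / 0.1% parasitemia final; RPMI 1640 + 0.5% Albumax; 37 C, 5% CO2, one generation; luminescence read-out, lower signal = inhibition.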
Pf growth 96h = Primary qHTS for delayed death inhibitors of the malarial parasite plastid, 96 hour incubation; P. falciparum luciferase reporter growth, 96 h; Potency, µM (series often up to 28.7 µM), inactives show at the top dose activity change, negative = inhibition, hits mostly inhibitors; hit rate 6.9% among 320,000; AID 504834, 2011; further: potency means the concentration at half of the fitted maximal effect; on the % scale 0 is the no-effect control and ±100 the full control effect
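Infected RBCs, 2% Hct / 0.05% parasitemia final; luciferase-reporter P. falciparum; cpd 96 h, 37 C, 5% CO2; luciferase detection reagent; luminescence.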
The depositor's hits bear a star; i = inactive; ? = inconclusive; · = no result shown; + = active, no number; [ ] = remark or other dose. Most compounds without a hit are left out; they make up all but 21% or so of the library. Unless noted, the call rests on the fitted dose curve; in most records, active means well fitted curve in the direction sought with a large enough effect; inconclusive means small, poorly fitted or top-dose-only effect, or another doubt; inactive means no such curve, though single readings can be large; an effect the other way counts as inactive or inconclusive.

SMILES | Shiga toxin inh | Giardia FBPA inh | CHX counter | NS1 function inh | Pf growth 48h | Pf growth 96h
NC(=O)c1ccc2nc(NC(=O)c3ccc(N)cc3)sc2c1 | 33.5* | 3.6% | 19.5* | · | 80.6% | 11.7µM*
O=C(COC(=O)c1c(F)cccc1Cl)NC1CCCC1 | 109.8* | -0.2% | 51.4* | -8.5% | 93.3% | 84.7%
O=C(O)c1ccc(N2CCCCC2)cc1 | -5.1 | 2.0% | -1.8 | 5.3% | 3.3% | ?
CC(=O)N(CN1C(=O)c2ccccc2C1=O)c1ccc2c(c1)oc1ccccc12 | -13.2 | 2.8% | 0.9 | -3.6% | -2.5% | 22.1%
O=C(Nc1ccc(F)cc1)c1cc(Cl)sc1Cl | 77.4* | -5.7% | 29.2* | · | 31.2% | 80.6%
Oc1cc(-n2cccn2)c(O)cc1-n1cccn1 | 70.1* | ? | 37.0* | -50.0% | 8.2% | -1.5%
CC(=O)C1=C(O)C(=O)N(c2ccc(Br)cn2)C1c1ccc(Br)cc1 (stereo not given) | 92.7* | -24.5% | 20.7* | 4.8% | 13.4% | 5.5%
CCc1cc(C(c2ccc(F)cc2)N2CCOCC2)c(NC(=O)c2ccccc2)s1 (stereo not given) | 21.1 | · | 15.9 | -18.7% | ? | 72.4%
CCC(NC(=S)NCc1ccc(F)cc1)c1ccc(C(C)C)cc1 (stereo not given) | -12.6 | 22.1% | -1.0 | 12.9% | 10.4µM* | ?
Nc1cccc(-c2cc3ccccc3oc2=O)c1 | 7.6 | -0.3% | 6.2 | 10.5% | 62.5% | ?
COc1ccc(-n2ncc3c(NCc4cccnc4)ncnc32)cc1 | 85.9* | -6.7% | 52.2* | -2.3% | · | 213.1%
O=c1cc(-c2ccccc2)nc(SCc2ccccc2F)[nH]1 | 6.5 | -1.2% | -3.6 | -0.2% | -4.0% | 2.5%
O=C(NCCNC(=O)c1ccco1)c1ccc(Cl)c(Cl)c1 | -13.6 | 4.2% | -0.7 | -2.4% | -23.5% | 5.8%
O=C(O)c1ccc(OCc2cn3ccccc3n2)cc1 | 25.6* | 5.3% | 29.3* | 1.5% | 60.1% | 121.5%
CCCCCCCCCCCCCC[n+]1ccc(C)cc1 | · | · | · | · | 0.849µM* | 0.849µM*
COc1ccc(-c2nc(-c3ccccc3)oc2Nc2ccccc2C)cc1 | · | -2.0% | · | · | · | ·
CC(Oc1ccc(C(=O)c2ccc(F)cc2)cc1)C(=O)N1CCOCC1 (stereo not given) | · | · | · | · | -16.2% | 8.9%
O=S(=O)(NCC1CCCO1)c1ccc(Cl)nc1 (stereo not given) | -5.5 | 4.0% | -3.1 | 4.7% | 54.3% | 0.5%
Cc1ccc(C(=O)Nc2cccc(-c3cnc4ccccc4n3)c2)cc1 | -2.8 | 4.0% | 12.0 | 3.9% | 0.4% | 6.7%
COC(=O)c1ccc(OC)c(Cn2c(=O)n(C)c(=O)c3ccccc32)c1 | · | -1.5% | 0.6 | 20.0% | -27.3% | -3.9%
CCCCN(C(=O)c1cc2ccccc2o1)c1c(N)n(CCCC)c(=O)[nH]c1=O | · | · | · | · | ? | -4.6%
COc1ccc(N2C(=O)/C(=C/c3ccc([N+](=O)[O-])cc3)C=C2c2ccccc2)cc1 | -14.7 | -3.1% | -0.6 | 17.1% | ? | 13.1µM*
O=C(CCCCl)Nc1nc(-c2ccc3c(c2)OCCO3)cs1 | 69.8* | -16.1% | 30.9* | -9.0% | 138.4% | 123.1%
CC(C)NC(=O)C(=O)NCCC1CCCCN1S(=O)(=O)c1cccs1 (stereo not given) | · | · | · | · | 33.6% | 13.5%
CCCC(=O)N(CCN1CCOCC1)c1nc2c(OC)ccc(C)c2s1 | -3.0 | ? | 14.1 | -24.8% | -5.3% | 29.8%
SMILES | Shiga toxin inh | Giardia FBPA inh | CHX counter | NS1 function inh | Pf growth 48h | Pf growth 96h
Cc1cc(C)c(OCC(=O)OCC(=O)NNC(=O)c2ccccc2F)c(C)c1 | · | · | · | · | -23.1% | 7.1%
C[C@@H]1CC[C@H]2[C@@H](C)C(=O)O[C@@H]3O[C@@]4(C)CC[C@@H]1[C@]32OO4 | -1.4 | -1.2% | -0.7 | -67.6% | 0.0033µM* | 0.0033µM*
Cc1cccc(NC(=O)CCn2ccnc2C)c1 | 50.2* | -6.3% | 21.4* | -6.8% | 21.3% | -48.9%
COc1ccc(OC)c(C=Nc2ccccc2-c2nc3ccccc3[nH]2)c1 | 44.6* | 0.7% | 27.0* | -21.8% | ? | ?
COc1ccc(N2C(=O)CCC(C(=O)N3CCCCCC3)C2c2ccc(OC)c(OC)c2)cc1 (stereo not given) | -20.8 | -0.5% | -3.9 | 2.3% | 20.6% | -7.1%
Cc1ccc(NC(=O)c2cc3c(s2)CCC3)cc1S(=O)(=O)N1CCOCC1 | -10.2 | -0.4% | 1.0 | 3.9% | ? | ·
CC1CCCC(NC(=O)C2CCN(C(=O)Nc3ccccc3)CC2)C1C (stereo not given) | · | · | · | · | -12.7% | 3.4%
CCOC(=O)c1nc(C)sc1-c1ccnn1S(=O)(=O)c1ccccc1C(F)(F)F | -3.7 | -10.9% | 5.6 | 2.1% | -28.2% | 9.2%
Cc1cc(C(=O)CN2C(=O)CCC2=O)c(C)n1Cc1ccccc1 | 19.9 | -0.5% | 30.3* | -6.5% | · | ?
C=CCc1cc(Cl)ccc1OCCOCCNC(C)(C)C | -8.4 | ? | -2.3 | -4.6% | 13.1µM* | 2.7%
O=C(O)c1cccc(N2C(=O)/C(=C/c3ccc([N+](=O)[O-])cc3)C=C2c2ccccc2)c1 | 38.1* | -6.2% | 22.6* | · | -66.2% | ?
O=C(Nc1ccc(S(=O)(=O)N2CCCC2)cc1)c1cc(=O)c2ccccc2o1 | -6.9 | 3.4% | -0.7 | -4.1% | 29.3% | ?
Cc1ccc(C(=O)OCC(=O)N2CCc3ccccc32)cc1 | 151.6* | · | 34.2* | -10.1% | 141.8% | 65.8%
O=C(NNC(=O)c1cccc(-n2cnnn2)c1)c1ccccc1 | 3.4 | -0.1% | 8.1 | · | -0.8% | ?
O[C@H]([C@H](O)[C@@H](O)c1nc2ccccc2[nH]1)[C@@H](O)c1nc2ccccc2[nH]1 | · | · | · | -7.6% | · | ·
COCCNC(=O)C(=O)Nc1ccc(Cl)cc1C | 54.1* | 4.3% | 31.7* | · | 67.9% | ?
Cc1ccccc1NC(=O)CSc1ccc(-c2cccnc2)nn1 | -9.0 | 6.7% | -1.9 | 7.4% | -28.9% | 10.4µM*
Clc1ccc(OCc2cn3ccccc3n2)c2ncccc12 | 89.8* | ? | 37.2* | -6.4% | 127.1% | -28.1%
CC12CS(=O)(=O)CC1SC(=S)N2Cc1ccccc1 (stereo not given) | -9.5 | 2.8% | -3.9 | · | 4.7% | 0.0%
CCOC(=O)c1c(C)[nH]c(NC(=O)NNC(=O)c2ccc(OC)cc2)c1C | · | · | · | · | -12.9% | -10.4%
COc1cccc(NC(=O)C(=O)N2CCOCC2)c1 | 49.6* | 3.4% | 40.5* | 10.0% | i | 0.8%
Cc1[nH]nc(-c2ccc(OCc3cnn(-c4ccccc4)c3)cc2O)c1Oc1ccc(F)cc1 | -6.5 | · | -2.2 | 19.0% | ? | 9.28µM*
CC1=C(C(=O)Nc2cccc(C(=O)NC3CCCC(C)C3C)c2)SCCO1 (stereo not given) | 1.8 | · | -4.9 | -9.2% | -16.4% | ?
O=C1c2ccccc2-c2nc3ccccc3cc21 | 69.4* | 2.3% | 34.4* | -48.2% | 159.7% | -4.4%
COc1ccc(-n2nc(C)c3sc(C)nc3c2=O)cc1 | 46.2 | -1.1% | 9.6* | 1.9% | 15.0% | 39.5%
